Records with an inconclusive call do not appear. Calls of active or inactive are those of the source.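 How the source made its calls, unless noted: active means inhibition over a set limit, the all-compound mean plus 3 SD, in both replicate runs; inconclusive means over that limit in just one replicate run; inactive means at or under that limit in both runs.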
Legend:
[1] = OD615 S. cerevisiae growth inhibition, permissive medium, pilot counter-assay, permissive growth control for S. cerevisiae lifespan shortening project (AID 705;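 active means growth inhibition above 25% in both replicates, a cutoff set 3 SD above the mean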); conditions: OD615, 24 h, at 10 µM, stronger effect = higher value
[2] = Restrictive medium S. cerevisiae growth inhibition, OD615, pilot screen of yeast lifespan reduction project, restrictive growth control (AID 706;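 active means growth inhibition above a set limit, 3 SD over mean compound inhibition, in both replicates, cut at about 43% in these data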;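 further: modified DeaD lifespan yeast strain shifted to restrictive glucose medium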); conditions: OD615, 48 h, at 10 µM, stronger effect = higher value
[3] = viability gain of MRP-1-high H69AR cells under doxorubicin, pilot screen, MRP-1 activator project, CellTiter-Glo, duplicate (AID 807;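 active means viability increase at or above a cutoff of the median across tested compounds plus 3 SD, cut at about 8.5% in these data, passing the limit was not always enough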;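 further: compound pretreatment 18-22 h then 72 h combined with doxorubicin; 0% = doxorubicin alone and 100% = vehicle without doxorubicin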); conditions: H69AR viability with doxorubicin, CellTiter-Glo luminescence; at 10 µM; stronger effect = higher value
[4] = growth suppression of beta-catenin knockout HCT116, pilot screen, human colon tumor cells (AID 823;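 active means cell viability at or below a set limit in both duplicate runs, the limit being the all-compound median minus 4 SD, cut at about 23% in these data, passing the limit was not always enough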;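 further: 0% = wells killed by 20 µM Hyamine and 100% = untreated DMSO cell wells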); conditions: CellTiter-Glo, 60 h, at 10 µM, stronger effect = lower value
[5] = growth suppression of PTEN-deleted HCT116, pilot screen, cell-based, HCT116 clonal line, CellTiter-Glo (AID 824;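 active means viability at or below 27.92% in each of two runs, the all-compound median minus 4 SD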;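 further: 0% = 20 µM Hyamine control and 100% = vehicle cell control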); conditions: 60 h, at 10 µM, stronger effect = lower value
[6] = inhibitors of the yeast RAM network, pilot screen, dse1pr::URA3 reporter, 5-FOA selection (AID 869);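 further: 0% = DMSO wells with no growth and 100% = 10 µM 1-NA-PP1 with full growth; RAM network block rescues cells from 5-FOA so hits raise OD615 growth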; conditions: S. cerevisiae dse1pr::URA3 5-FOA growth, OD615, 2 d, at 10 µM, stronger effect = higher value
[7] = RAM signaling pathway blockade in yeast – S. cerevisiae, Pdr1DBD-CYC8 efflux-inhibited sensitized strain, primary screen (AID 1298;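 active means RAM network inhibition above 8.4% in each of two replicates, 3 SD over the compound average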;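 further: 0% = DMSO untreated cells without growth and 100% = 10 µM 1-NA-PP1 full growth; higher means more yeast growth rescued from 5-FOA killing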); conditions: S. cerevisiae cbk1-as DSE1-URA3 strain, 5-FOA growth OD615, 2 d; at 50 µM; stronger effect = higher value
[8] = target: Pantothenate synthetase (Mycobacterium tuberculosis (strain ATCC 25618 / H37Rv)) (UniProt P9WIL5); test: Recombinant Mtb pantothenate synthetase (PanC) inhibitors, coupled enzyme, confirmatory (AID 375; call rule not given here;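 further: 0% = full reaction with vehicle and 100% = no enzyme background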); conditions: coupled enzyme assay; at 10 µM, stronger effect = higher value
[9] = reducers of endogenous Her2 protein level, primary screen, SKBR3 breast tumor cells, AlphaScreen, ATP viability (AID 461;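 active means Her2 level under about 52% in both replicate screens, with viability over 70% of control, limit read from the data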;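 on Her2 level: lower value means less Her2 protein in the cells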;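 on viability: percent of carrier control wells set as 100% viability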); conditions: 18-24 h, measured here: SKBR3 viability, ATP luminescence, at 10 µM
[10] = target: Receptor tyrosine-protein kinase erbB-2 (Homo sapiens) (UniProt P04626); test: as above; conditions: 18-24 h, at 10 µM, stronger effect = lower value
[11] = SK-BR-3 cell growth inhibitors, pilot screen, 24 h, human (AID 572;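 active means viability at or below 10% of carrier control in both of two separate runs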;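 further: compound exposure lasted between 18 and 24 h rather than exactly 24 h; 100% = carrier-treated control wells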); conditions: SK-BR-3 viability, CellTiter-Glo luminescence, at 10 µM, stronger effect = lower value
[12] = HUVEC growth inhibition – cell-based, human, primary screen (AID 575;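 active means viability at or below 30% in both replicate assays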;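 further: 100% = median of untreated cell wells with 0.1% DMSO on each plate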); conditions: HUVEC proliferation, CellTiter-Glo luminescence, 72 h; at 10 µM; stronger effect = lower value
[13] = reversal of MRP1-mediated doxorubicin resistance, pilot screen, H69AR cells, doxorubicin co-treatment (AID 601;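 active means viability loss from added drug above about 55%, and viability with drug at most 40%, in both replicates, limit read from the data, passing the limit was not always enough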); conditions: CellTiter-Glo, 72 h, at 10 µM; for differential viability (reversal): stronger effect = higher value
[14] = 384-well plate pilot, post-Golgi transport modulator project, inhibition of yeast transport mutant growth (AID 636; in the data active means inhibition above about 31%); conditions: absorbance 615 nm, about 18 h, stronger effect = higher value
[15] = growth suppression of yeast trafficking mutant, preliminary HTS, modulators of trafficking downstream of Golgi apparatus project, 1536-format plate, OD 615 nm (AID 637; in the data active means inhibition above about 30%); conditions: yeast transport mutant growth, absorbance 615 nm, 18 h; stronger effect = higher value
[16] = growth inhibitors of H69AR lung tumor, primary screen, human, duplicate replicates (AID 580;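 active means viability at or under a set limit in both replicates, limit being median viability minus 3 SD, cut at about 48% in these data, passing the limit was not always enough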;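 further: 100% = mean luminescence of untreated wells and 0% = no signal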); conditions: H69AR lung tumor cells viability, ATP luminescence, 72 h; at 10 µM; stronger effect = lower value
[17] = H69AR cells + 2 uM doxorubicin, measured here: viability with 2 uM doxorubicin, stronger effect = lower value
[18] = H69AR cells, compound alone cytotoxicity

Chain of Receptor tyrosine-protein kinase erbB-2 (Homo sapiens) (P04626 whole entry, looked up): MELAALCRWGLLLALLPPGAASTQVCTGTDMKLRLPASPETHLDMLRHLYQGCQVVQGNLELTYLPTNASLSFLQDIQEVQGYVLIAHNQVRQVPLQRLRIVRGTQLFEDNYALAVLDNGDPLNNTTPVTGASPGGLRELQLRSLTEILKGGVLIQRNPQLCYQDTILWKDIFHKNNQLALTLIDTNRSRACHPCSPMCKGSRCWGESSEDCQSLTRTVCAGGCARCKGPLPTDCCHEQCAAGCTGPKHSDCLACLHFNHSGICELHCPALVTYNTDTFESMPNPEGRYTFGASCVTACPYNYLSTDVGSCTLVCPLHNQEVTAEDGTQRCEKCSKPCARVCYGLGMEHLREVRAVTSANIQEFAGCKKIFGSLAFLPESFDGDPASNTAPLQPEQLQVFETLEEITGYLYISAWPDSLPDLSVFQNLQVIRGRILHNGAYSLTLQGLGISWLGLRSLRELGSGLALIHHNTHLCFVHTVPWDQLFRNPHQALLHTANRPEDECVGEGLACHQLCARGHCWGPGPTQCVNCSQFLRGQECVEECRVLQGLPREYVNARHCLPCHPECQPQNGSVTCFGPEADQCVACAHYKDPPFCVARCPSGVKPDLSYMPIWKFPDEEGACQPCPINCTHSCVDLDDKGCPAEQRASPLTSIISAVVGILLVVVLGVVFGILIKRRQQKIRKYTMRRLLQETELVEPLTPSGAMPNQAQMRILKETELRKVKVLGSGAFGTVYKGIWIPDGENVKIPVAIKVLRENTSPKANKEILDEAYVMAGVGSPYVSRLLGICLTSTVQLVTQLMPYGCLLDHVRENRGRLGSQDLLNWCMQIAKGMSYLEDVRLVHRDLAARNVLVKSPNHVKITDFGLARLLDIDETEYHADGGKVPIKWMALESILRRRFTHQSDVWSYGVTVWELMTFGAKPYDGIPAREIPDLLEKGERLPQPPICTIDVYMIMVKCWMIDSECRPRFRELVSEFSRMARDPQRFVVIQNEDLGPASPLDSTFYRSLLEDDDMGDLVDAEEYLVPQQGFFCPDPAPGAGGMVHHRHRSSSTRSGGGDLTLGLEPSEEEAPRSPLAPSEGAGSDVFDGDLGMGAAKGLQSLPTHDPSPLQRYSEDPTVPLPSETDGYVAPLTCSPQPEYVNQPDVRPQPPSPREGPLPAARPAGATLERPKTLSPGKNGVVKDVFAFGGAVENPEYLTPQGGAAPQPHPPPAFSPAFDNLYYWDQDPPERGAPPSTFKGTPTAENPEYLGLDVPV
Chain of Pantothenate synthetase (Mycobacterium tuberculosis (strain ATCC 25618 / H37Rv)) (P9WIL5 whole entry, looked up): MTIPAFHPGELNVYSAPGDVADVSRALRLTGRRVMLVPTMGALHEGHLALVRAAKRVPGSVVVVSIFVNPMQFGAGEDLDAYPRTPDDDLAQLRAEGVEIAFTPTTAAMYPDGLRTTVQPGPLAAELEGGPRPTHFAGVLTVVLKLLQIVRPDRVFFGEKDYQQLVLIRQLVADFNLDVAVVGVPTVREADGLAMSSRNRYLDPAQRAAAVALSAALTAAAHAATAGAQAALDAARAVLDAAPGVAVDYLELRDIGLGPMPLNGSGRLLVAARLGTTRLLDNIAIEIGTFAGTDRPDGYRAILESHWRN

CN(C(=O)Oc1cccc2cccnc12)c1ccccc1
inactive: growth inhibition [1] -2.11% | growth inhibition [2] 3.21% | viability increase [3] -0.61% | viability [4] 91% | viability [5] 90.1% | inhibition [6] 0.415% | RAM network inhibition [7] 2.67%

O=c1cccc2n1CC1CC2CN(Cc2ccc3c(c2)OCO3)C1 (stereo not given)
inactive: growth inhibition [1] -5.27% | growth inhibition [2] 2.45% | viability increase [3] -2.71% | viability [4] 98.1% | viability [5] 94.6% | inhibition [6] 0.6% | RAM network inhibition [7] -0.2%

CCOc1ccc(C2SCC(=O)Nc3c2c(=O)[nH]n3C2CCCCCC2)cc1 (stereo not given)
58.3%: viability [13, 18]
110%: viability [9]
inactive: inhibition [8] 0% | Her2 level [10] 108% | viability [11] 110% | viability [12] 63.8% | differential viability (reversal) ([13]; H69AR cells + 2 uM doxorubicin) 1.13% | inhibition [14] -5.2% | inhibition [15] -7.62% | growth inhibition [1] -17.8% | growth inhibition [2] -3.29% | viability increase [3] -7.49% | viability [4] 97.7% | inhibition [6] 2.26% | RAM network inhibition [7] 4%
57.2%: viability [13, 17]

COC(=O)C(O)(c1ccc(N(C)S(=O)(=O)c2ccccc2)cc1)C(F)(F)F (stereo not given)
inactive: growth inhibition [1] -3.52% | growth inhibition [2] 2.86% | viability increase [3] 1.65% | viability [4] 98.8% | viability [5] 108% | inhibition [6] 1.2% | RAM network inhibition [7] 0.9%

CN1C(=O)C(Cc2cccc3ccccc23)C(=O)N(C)C1=O
85.2%: viability [13, 18]
92.4%: viability [13, 17]
73.5%: viability [9]
inactive: inhibition [8] 6% | Her2 level [10] 94% | viability [11] 73.5% | viability [12] 95.4% | viability [16] 85.2% | differential viability (reversal) ([13]; H69AR cells + 2 uM doxorubicin) -7.14% | inhibition [14] -5.81% | inhibition [15] 0.98% | growth inhibition [1] -20.9% | growth inhibition [2] -4.64% | viability increase [3] -2.39% | viability [4] 92.5% | viability [5] 89.7% | inhibition [6] 0.305% | RAM network inhibition [7] 1.47%

— PubChem BioAssay
